These results are taken from PubChem BioAssay.

Assay [1] is described as follows: optical density shifts of acrAB sulA E. coli – strain DRC41, OD650, 48 h, E. coli filamentation inducer project, primary screen (AID 1152).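 Also: E. coli MC1000 strain DRC41 lacking acrAB efflux pump and sulA.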 Particulars: higher = more signal, called active from +8 up or from −8 down.
Assay [2] in a line: probe aLefty1 binding on compound microarray – biochemical, small-molecule microarray, 635/667 nm fluorescence, primary screen (AID 1153).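 Also: score merges spot fluorescence with signal-to-noise ratio from the scanned slide images.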 The conditions noted are these: higher = more signal.
Assay [3] is described as follows: plasmodial surface anion channel blockers, osmotic lysis – cell-based, P. falciparum Indochina, OD700, 1 h, primary screen (AID 1154). The conditions noted are these: P. falciparum Indochina infected RBC osmotic lysis, higher = more signal, called active from +8 up or from −8 down.
Assay [4] is described as follows: plasmodial surface anion channel blockers, osmotic lysis – cell-based, P. falciparum Indochina, OD700, 2 h, primary screen (AID 1155).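 Also: lysis reports solute entry through the parasite surface anion channel PSAC.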 The conditions noted are these: P. falciparum Indochina infected erythrocytes, higher = more signal, called active from +8 up or from −8 down.
Assay [5] can be described thus: changes in parasitized red cell lysis, either direction – P. falciparum Indochina, OD700, 3 h, PSAC antagonist project, primary screen (AID 1156). The conditions noted are these: P. falciparum-infected erythrocytes, osmotic lysis, higher = more signal, called active from +8 up or from −8 down.
A short description of assay [6]: plasmodial surface anion channel blockers, osmotic lysis – cell-based, P. falciparum Indochina, OD700, 18 h, primary screen (AID 1157). Particulars: P. falciparum Indochina infected erythrocytes, osmotic lysis OD700, 18 h; higher = more signal, called active from +8 up or from −8 down.
Assay [7] can be described thus: S6 kinase pathway phospho-S6 level changes – cell-based, A549, cytoblot, luminescence, serum-stimulated, primary screen (AID 1158).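 Also: serum-stimulated A549 lung adenocarcinoma cells; signal is phosphorylated S6 detected by cytoblot immunostaining with HRP secondary.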 Particulars: 5 h, higher = more signal.
The target in assay [8] is NADPH oxidase 2 (Homo sapiens) (UniProt P04839). Put plainly: compounds shifting NOX2 Amplex Red fluorescence – cell-based, HEK293-NOX2, PMA-stimulated, NOX inhibitor project, primary screen (AID 1159). Also: test concentration not given here. The conditions noted are these: 45 min, higher = more signal, called active from +8 up or from −8 down.
The target in assay [9] is NADPH oxidase 4 (Homo sapiens) (UniProt Q9NPH5). Put plainly: compounds shifting NOX4 Amplex Red fluorescence – cell-based, HEK293-NOX4, tetracycline-induced, NOX inhibitor project, primary screen (AID 1160). Particulars: HEK293-NOX4, Amplex Red H2O2 fluorescence, 45 min; higher = more signal, called active from +8 up or from −8 down.
Assay [10] concerns the target NADPH oxidase 5 (Homo sapiens) (UniProt Q96PH1). Description: compounds shifting NOX5 Amplex Red fluorescence – cell-based, HEK293-NOX5, NOX inhibitor project, primary screen (AID 1161). The conditions noted are these: HEK293-NOX5, ionomycin, 45 min, higher = more signal.
Assay [11] can be described thus: compound effects on lung adenocarcinoma cell viability – A549, calcein-AM fluorescence, 48 h, basal, profiling panel (AID 1162). Also: test concentration not given here. Particulars: higher = more signal.
The nature of assay [12]: compound effects on differentiated 3T3-L1 adipocyte viability – cell-based, 3T3-L1 adipocytes, calcein-AM fluorescence, 48 h, basal, profiling panel (AID 1163). Also: test concentration not given here. The conditions noted are these: 3T3-L1 adipocytes viability, higher = more signal.
The nature of assay [13]: compound effects on hepatocellular carcinoma cell viability – HepG2, calcein-AM fluorescence, 48 h, basal, profiling panel (AID 1164). Also: test concentration not given here. Particulars: higher = more signal.
Assay [14] is described as follows: compound effects on multiple myeloma cell viability – MM1S, calcein-AM fluorescence, 48 h, basal, profiling panel (AID 1165).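 Also: viability of MM1S multiple myeloma cells under basal unstimulated conditions; test concentration not given here.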 Particulars: higher = more signal.
Assay [15] can be described thus: calcein-AM signal in unstimulated myeloma cells – cell-based, calcein-AM fluorescence, 48 h, PK04 Diversity Set, profiling panel (AID 1166).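 Also: cells grown under basal conditions without added stimulus; test concentration not given here.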 The conditions noted are these: RPMI8226 myeloma viability, higher = more signal.
A short description of assay [16]: JC-1 mitochondrial signal, unstimulated HepG2 cells – cell-based, JC-1 fluorescence, 24 h, 100 nL compound, profiling panel (AID 1167). Also: test concentration not given here. The conditions noted are these: HepG2 mitochondrial potential, higher = more signal.
Assay [17] is described as follows: JC-1 mitochondrial signal, unstimulated adipocytes – cell-based, JC-1 fluorescence, 3T3-L1 adipocytes, 24 h, 100 nL compound, profiling panel (AID 1168). Also: test concentration not given here. Particulars: JC-1 mitochondrial fluorescence, higher = more signal, called active from +8 up or from −8 down.
Assay [18] in a line: JC-1 mitochondrial signal, unstimulated myeloma cells – cell-based, JC-1 fluorescence, RPMI8226, 24 h, 100 nL compound, profiling panel (AID 1169). Also: test concentration not given here. The conditions noted are these: JC-1 mitochondrial potential fluorescence, higher = more signal.
Assay [19] is described as follows: JC-1 mitochondrial signal, unstimulated MM1S myeloma – cell-based, JC-1 fluorescence, 24 h, 100 nL compound, profiling panel (AID 1170). Also: test concentration not given here. Particulars: MM1S mitochondrial potential, higher = more signal.
A short description of assay [20]: resazurin metabolic signal in A549 cells – cell-based, resazurin fluorescence, 24 h, PK04 Diversity Set, profiling panel (AID 1171). Also: test concentration not given here. Particulars: A549 viability, higher = more signal, called active from +8 up or from −8 down. A general note: Alamar Blue is a resazurin reagent that responds to reducing activity.

Active and inactive are the calls of the source.

Sequence of NADPH oxidase 5 (Homo sapiens) (Q96PH1 whole entry, looked up): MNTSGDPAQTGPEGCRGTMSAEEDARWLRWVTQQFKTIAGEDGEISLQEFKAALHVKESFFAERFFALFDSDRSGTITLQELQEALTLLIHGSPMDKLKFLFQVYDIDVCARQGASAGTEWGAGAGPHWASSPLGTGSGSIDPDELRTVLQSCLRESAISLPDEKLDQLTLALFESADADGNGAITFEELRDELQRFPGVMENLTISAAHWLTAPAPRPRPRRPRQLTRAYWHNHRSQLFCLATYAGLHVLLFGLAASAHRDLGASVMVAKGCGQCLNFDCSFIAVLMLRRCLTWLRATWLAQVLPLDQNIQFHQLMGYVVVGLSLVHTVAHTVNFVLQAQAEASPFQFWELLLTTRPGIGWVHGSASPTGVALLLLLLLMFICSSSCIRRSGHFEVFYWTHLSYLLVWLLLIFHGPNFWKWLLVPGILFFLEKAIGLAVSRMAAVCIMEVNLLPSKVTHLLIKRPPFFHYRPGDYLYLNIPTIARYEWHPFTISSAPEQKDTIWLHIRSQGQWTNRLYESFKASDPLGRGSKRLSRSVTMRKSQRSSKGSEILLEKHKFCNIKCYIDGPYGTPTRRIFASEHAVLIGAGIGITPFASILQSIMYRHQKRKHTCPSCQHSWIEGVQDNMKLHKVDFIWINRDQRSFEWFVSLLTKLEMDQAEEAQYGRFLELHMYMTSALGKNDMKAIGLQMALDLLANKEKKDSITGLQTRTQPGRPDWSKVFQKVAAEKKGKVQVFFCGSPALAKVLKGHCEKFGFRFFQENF
Sequence of NADPH oxidase 2 (Homo sapiens) (P04839 whole entry, looked up): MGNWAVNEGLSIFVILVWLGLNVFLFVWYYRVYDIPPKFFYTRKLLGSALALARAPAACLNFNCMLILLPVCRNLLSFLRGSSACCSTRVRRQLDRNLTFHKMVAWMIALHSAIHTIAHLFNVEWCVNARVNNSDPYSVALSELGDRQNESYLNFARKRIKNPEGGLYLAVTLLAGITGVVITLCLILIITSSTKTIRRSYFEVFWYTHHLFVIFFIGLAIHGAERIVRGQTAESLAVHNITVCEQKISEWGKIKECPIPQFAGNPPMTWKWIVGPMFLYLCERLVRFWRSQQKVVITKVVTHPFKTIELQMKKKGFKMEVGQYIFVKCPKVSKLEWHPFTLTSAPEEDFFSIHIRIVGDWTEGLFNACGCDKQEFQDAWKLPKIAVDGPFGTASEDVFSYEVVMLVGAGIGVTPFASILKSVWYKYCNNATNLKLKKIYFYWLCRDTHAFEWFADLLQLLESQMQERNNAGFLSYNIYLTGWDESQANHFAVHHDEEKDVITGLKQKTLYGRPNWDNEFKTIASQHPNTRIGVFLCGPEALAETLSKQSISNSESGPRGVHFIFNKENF
Sequence of NADPH oxidase 4 (Homo sapiens) (Q9NPH5 whole entry, looked up): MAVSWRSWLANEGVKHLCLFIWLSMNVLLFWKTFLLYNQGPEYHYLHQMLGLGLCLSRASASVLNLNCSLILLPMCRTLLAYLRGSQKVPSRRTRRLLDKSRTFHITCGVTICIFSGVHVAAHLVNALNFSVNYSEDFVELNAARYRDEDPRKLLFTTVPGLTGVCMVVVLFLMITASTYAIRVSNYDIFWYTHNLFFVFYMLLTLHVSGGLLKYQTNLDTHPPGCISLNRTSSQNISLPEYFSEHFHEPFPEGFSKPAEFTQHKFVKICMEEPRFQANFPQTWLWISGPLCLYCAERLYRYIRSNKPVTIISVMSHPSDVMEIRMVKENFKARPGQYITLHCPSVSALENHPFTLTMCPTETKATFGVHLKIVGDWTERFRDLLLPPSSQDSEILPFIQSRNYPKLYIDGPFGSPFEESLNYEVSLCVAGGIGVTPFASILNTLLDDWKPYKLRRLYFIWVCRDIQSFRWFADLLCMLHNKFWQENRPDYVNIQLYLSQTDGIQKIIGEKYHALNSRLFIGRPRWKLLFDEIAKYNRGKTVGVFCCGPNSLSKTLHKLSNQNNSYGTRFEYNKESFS

In the case of `CC=CC(O)C1C=CC2C(=O)N(C)C(=O)C2N1N(c1ccccc1)c1ccccc1` (stereo not given), the z-score in [1] is -1.3 (inactive); in [3], -0.553 (inactive); in [4] it was 0.603 (inactive); in [5], -0.461 (inactive); in assay [6] it was 1.12 (inactive); in [7] it was -0.674. The z-score in assay [8] is -0.633 (inactive); in assay [9] it was -0.176 (inactive); in assay [10], -0.111; in [11] it was -0.716; in assay [12], -1.7; in [13], -0.967. Further, the z-score in assay [14] is 0.13; in assay [15] it was 0.0318; in [16], -0.0443; in [17], -0.149 (inactive); in assay [18], -0.372; in [19] it was -0.106. Moreover, the z-score in [20] is -0.522 (inactive). In addition, the composite z-score in [2] was -0.101.
Take `COCCCNC(=O)[C@@]1(CCS(=O)(=O)c2ccccc2)N=C(c2ccc(OCCCO)cc2)O[C@H]1c1ccccc1N=[N+]=[N-]`: the z-score in assay [1] is 1.12 (inactive); in [3], 29.4 (active); in assay [4], 21 (active); in assay [5] it was 1.28 (inactive); in assay [6], 0.425 (inactive); in assay [7], 1.62. In addition, the z-score in [8] was -5.07 (inactive); in assay [9], -2.78 (inactive); in assay [10], -2.11; in assay [11], -0.196; in assay [12], 2.02; in assay [13] it was -0.43. The z-score in [14] is 0.0021; in assay [15], -2.28; in assay [16], 0.4; in assay [17], -0.636 (inactive); in [18], -0.938; in assay [19], -1.2. In assay [20], the z-score was 1.36 (inactive). In addition, in assay [2], the composite z-score amounted to 0.517.
On to `COCCOC(=O)N1C(=O)[C@@]2(c3ccccc31)[C@H](c1ccc(OCCO)cc1)N1[C@H](c3ccccc3)[C@H](c3ccccc3)OC(=O)[C@H]1[C@@H]2C(=O)N1CCc2cc(OC)c(OC)cc2C1`, for which the z-score is 0.341 (inactive) in assay [1]; 12.7 (active) in assay [3]; 3.86 (inactive) in assay [4]; 1.99 (inactive) in [5]; 2.18 (inactive) in [6]; 0.828 in [7]. Besides, the z-score was 1.16 (inactive) in assay [8]; 1.52 (inactive) in [9]; -0.259 in [10]; 0.114 in [11]; 1.09 in assay [12]; 1.37 in [13]. Also, the z-score in [14] is 0.175; in [15], -0.0296; in assay [16], 0.39; in assay [17], 3.06 (inactive); in [18] it was -0.749; in [19] it was -1.53. The z-score in assay [20] was -0.247 (inactive). This compound gave a composite z-score in [2] of 0.358.
For `CCCCN1CC=CC23O[C@@H]4C=CCOC(=O)[C@@H]4[C@H]2C(=O)N(CCCCCCO)[C@@H]3C1=O` (stereo not given in full), the z-score in assay [1] was -0.413 (inactive); in [3] it was 2.08 (inactive); in [4] it was 0.393 (inactive); in [5] it was 1.09 (inactive); in assay [6] it was 0.405 (inactive); in [7] it was 0.133. The z-score is 1.09 (inactive) in [8]; -0.282 (inactive) in assay [9]; 1.63 in assay [10]; 0.327 in assay [11]; -1.36 in [12]; 0.215 in assay [13]. Besides, the z-score is 0.546 in assay [14]; 0.569 in assay [15]; -0.71 in assay [16]; -0.228 (inactive) in assay [17]; 0.76 in [18]; -0.12 in assay [19]. Also, the z-score in assay [20] was -0.499 (inactive). Moreover, the composite z-score in assay [2] was -0.195.
For `COc1cc2c(cc1O)C(c1cccs1)N(Cc1cccc(OC(F)(F)F)c1)CC2` (stereo not given), the z-score was 0.36 (inactive) in assay [1]; 8.07 (active) in [3]; 0.192 (inactive) in assay [4]; 0.112 (inactive) in assay [5]; -0.751 (inactive) in [6]; 1.09 in assay [7]. The z-score is -4.69 (inactive) in assay [8]; -2.74 (inactive) in [9]; -4.1 in assay [10]; -2.79 in assay [11]; -0.0814 in assay [12]; -2.37 in [13]. Moreover, the z-score was -3.14 in assay [14]; -4.49 in [15]; -2.21 in [16]; -0.019 (inactive) in [17]; -0.774 in assay [18]; -1.77 in assay [19]. The z-score in assay [20] is -1.98 (inactive). This compound registered a composite z-score in assay [2] of -0.0999.
For the compound `O[C@@H](Cc1ccccc1)[C@@H](/C=C/C1CC1)NCc1cccc(Cl)c1`, the z-score in [1] is -1.12 (inactive); in assay [3], 1.27 (inactive); in assay [4] it was 1.03 (inactive); in assay [5], 0.972 (inactive); in assay [6], 0.721 (inactive); in assay [7], 0.528. Further, the z-score in [8] is -0.115 (inactive); in assay [9], -0.302 (inactive); in assay [10] it was -2.08; in assay [11], 0.399; in assay [12], -0.15; in assay [13], -1.39. Moreover, the z-score was -3.35 in assay [14]; -2.71 in assay [15]; -0.626 in assay [16]; 0.713 (inactive) in assay [17]; -1.01 in assay [18]; -1.7 in [19]. Further, the z-score in assay [20] is -0.707 (inactive). This compound also registered a composite z-score in assay [2] of -0.0295.
Consider `COCCCNC(=O)[C@@]1(Sc2ccc(C)cc2)CC(=O)N(Cc2ccccc2Cl)[C@@H]1c1ccc(CO)cc1`, for which the z-score in assay [1] is 0.864 (inactive); in [3] it was 0.38 (inactive); in assay [4] it was -0.91 (inactive); in [5], 0.712 (inactive); in assay [6], -1.83 (inactive); in assay [7] it was 2.14. Further, the z-score in assay [8] was -2.58 (inactive); in [9], -1.22 (inactive); in assay [10] it was -2.91; in [11], 0.102; in assay [12] it was 0.381; in assay [13], -0.646. For the same compound, the z-score in [14] was 0.661; in assay [15] it was -0.218; in assay [16] it was -0.627; in assay [17], -0.554 (inactive); in assay [18], 0.118; in [19], -2.29. For the same compound, the z-score in assay [20] was 1.76 (inactive). Further, the composite z-score in assay [2] was -0.0011.
With `CN1C(=O)C2C=CC(C(O)C=Cc3ccc([N+](=O)[O-])cc3)N(Nc3ccccc3)C2C1=O` (stereo not given), the z-score in [1] was -1.84 (inactive); in assay [3], 6.52 (inactive); in assay [4], 1.48 (inactive); in assay [5], 0.86 (inactive); in assay [6], 1.32 (inactive); in assay [7], -1.05. In addition, the z-score in assay [8] was -1.57 (inactive); in assay [9], -3.82 (inactive); in assay [10], -2.44; in assay [11], -0.598; in [12], -1.6; in assay [13], -0.432. The z-score was -0.655 in [14]; -0.997 in [15]; -1.53 in assay [16]; -1.48 (inactive) in assay [17]; -0.634 in [18]; -0.681 in [19]. The z-score in assay [20] is -0.408 (inactive). Further, the composite z-score in [2] was -0.139.
